Among the data in PubChem BioAssay (NCATS) are Potency values, retold here.

Experiment [1] in a line: qHTS of pediatric cancer cell lines to identify multiple opportunities for drug repurposing: Primary screen for BT-37 cells (AID 1347094). Further: potency means the concentration at half of the fitted maximal effect. A digest of the protocol: (§1)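 Primary screen of approved and investigational compounds on cells in growth media at 37 degrees C, 5% CO2. MIPE set at 11-point and NPC set at 8-point dilutions; viability scored by ATP-based luminescence at 48 hours.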

A short description of experiment [2]: qHTS of pediatric cancer cell lines to identify multiple opportunities for drug repurposing: Primary screen for U-2 OS cells (AID 1347096). Further: nearly all actives have a fitted effect of over 50% in size. In a few lines:
(§2)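 Cells (500-1,000/well) rested 5 h, then received compounds for 48 h; metabolically active cells were measured by CellTiter-Glo luminescence. Final concentrations spanned up to 46 µM (MIPE, 11-point) or 0.59 nM-46 µM (NPC, 8-point) in primary screens, 11-point in follow-ups.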
(In general: In qHTS, concentration-response curves come from the screen itself.)

The nature of experiment [3]: qHTS of pediatric cancer cell lines to identify multiple opportunities for drug repurposing: Primary screen for Saos-2 cells (AID 1347097). Further: nearly all actives have a fitted effect of over 40% in size. Further: potency means the concentration at half of the fitted maximal effect. In a few lines:
as §1

Experiment [4] is described as follows: qHTS of pediatric cancer cell lines to identify multiple opportunities for drug repurposing: Primary screen for SK-N-SH cells (AID 1347098). Further: nearly all actives have a fitted effect of over 65% in size. Further: potency means the concentration at half of the fitted maximal effect. In a few lines:
as §2

The nature of experiment [5]: qHTS of pediatric cancer cell lines to identify multiple opportunities for drug repurposing: Primary screen for NB1643 cells (AID 1347099). Further: nearly all actives have a fitted effect of over 50% in size. Further: potency means the concentration at half of the fitted maximal effect. In a few lines:
as §1

The nature of experiment [6]: qHTS of pediatric cancer cell lines to identify multiple opportunities for drug repurposing: Primary screen for LAN-5 cells (AID 1347100). Further: potency means the concentration at half of the fitted maximal effect. A digest of the protocol:
as §2

The nature of experiment [7]: qHTS of pediatric cancer cell lines to identify multiple opportunities for drug repurposing: Primary screen for BT-12 cells (AID 1347101). Further: nearly all actives have a fitted effect of over 25% in size. Further: potency means the concentration at half of the fitted maximal effect. In a few lines: as §2
Experiment [8] can be described thus: qHTS of pediatric cancer cell lines to identify multiple opportunities for drug repurposing: Primary screen for Rh18 cells (AID 1347102). Further: nearly all actives have a fitted effect of over 65% in size. Further: potency means the concentration at half of the fitted maximal effect. A digest of the protocol: as §2
Experiment [9] can be described thus: qHTS of pediatric cancer cell lines to identify multiple opportunities for drug repurposing: Primary screen for OHS-50 cells (AID 1347103). Further: nearly all actives have a fitted effect of over 40% in size. Further: potency means the concentration at half of the fitted maximal effect. In a few lines:
as §2

Experiment [10] in a line: qHTS of pediatric cancer cell lines to identify multiple opportunities for drug repurposing: Primary screen for RD cells (AID 1347104). Further: nearly all actives have a fitted effect of over 55% in size. Further: potency means the concentration at half of the fitted maximal effect. A digest of the protocol: as §1
The nature of experiment [11]: qHTS of pediatric cancer cell lines to identify multiple opportunities for drug repurposing: Primary screen for MG 63 (6-TG R) cells (AID 1347105). Further: nearly all actives have a fitted effect of over 50% in size. Further: potency means the concentration at half of the fitted maximal effect. A digest of the protocol:
as §1

The nature of experiment [12]: qHTS of pediatric cancer cell lines to identify multiple opportunities for drug repurposing: Primary screen for control Hh wild type fibroblast cells (AID 1347106).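 Further: series mostly up to about 46 µM; a drop in luminescence marks cytotoxicity and a rise apparent proliferation; nearly all actives have a fitted effect of over 55% in size.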 In a few lines: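 Cells (500-1,000/well) in growth media were settled 5 h at 37 degrees C, then given compounds for 48 h. Viability was read as CellTiter-Glo luminescence. Primary runs used MIPE at 11 points (0.78 nM-46 µM) and NPC at 8 points (0.59 nM-46 µM); follow-ups used 11 points.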

Experiment [13] in a line: qHTS of pediatric cancer cell lines to identify multiple opportunities for drug repurposing: Primary screen for Rh30 cells (AID 1347107). Further: series mostly up to about 46 µM; nearly all actives have a fitted effect of over 75% in size. A digest of the protocol:
as §2

The nature of experiment [14]: qHTS of pediatric cancer cell lines to identify multiple opportunities for drug repurposing: Primary screen for Rh41 cells (AID 1347108). Further: nearly all actives have a fitted effect of over 70% in size. Further: potency means the concentration at half of the fitted maximal effect. In a few lines:
as §1

The nature of experiment [15]: qHTS of pediatric cancer cell lines to identify multiple opportunities for drug repurposing: Primary screen for NB-EBc1 cells (AID 1347095). Further: potency means the concentration at half of the fitted maximal effect. A digest of the protocol: as §1
Experiment [16] is described as follows: qHTS of pediatric cancer cell lines to identify multiple opportunities for drug repurposing: Confirmatory screen for NB1643 cells (AID 1347109). Further: potency means the concentration at half of the fitted maximal effect; nearly all actives have a fitted effect of over 45% in size. In a few lines:
as §2

A short description of experiment [17]: qHTS of pediatric cancer cell lines to identify multiple opportunities for drug repurposing: Confirmatory screen for A673 cells (AID 1347110).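 Further: potency means the concentration at half of the fitted maximal effect; cells exposed to compound for 48 h before the viability read; nearly all actives have a fitted effect of over 65% in size.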 In a few lines: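 qHTS titration format: primary MIPE 0.78 nM-46 µM (11 pts), NPC 0.59 nM-46 µM; confirmation 11 pts. 48 h, CTG luminescence.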
A short description of experiment [18]: qHTS of pediatric cancer cell lines to identify multiple opportunities for drug repurposing: Confirmatory screen for SK-N-MC cells (AID 1347111).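 Further: potency means the concentration at half of the fitted maximal effect; cells exposed to compound for 48 h before the readout; nearly all actives have a fitted effect of over 70% in size.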 A digest of the protocol:
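Seed 500-1,000 cells/well; rest 5 h at 37 degrees C. Pin-transfer compounds, 11-point titration. Incubate 48 h. Add CellTiter-Glo, 15 min RT, read luminescence.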

The nature of experiment [19]: qHTS of pediatric cancer cell lines to identify multiple opportunities for drug repurposing: Confirmatory screen for LAN-5 cells (AID 1347113). Further: potency means the concentration at half of the fitted maximal effect; nearly all actives have a fitted effect of over 65% in size. In a few lines: as §2

“And” between values parts separate entries of the source, which are not always exact repeats. Identical values can stand only once. Inconclusive results are not listed. The source made the active and inactive calls. The call rests on the fitted dose curve; in most records, active means well fitted curve in the direction sought with a large enough effect; inconclusive means small, poorly fitted or top-dose-only effect, or another doubt; inactive means no such curve, though single readings can be large; an effect the other way counts as inactive or inconclusive.

`CCOC(=O)O[C@]1(C(=O)OCCl)CC[C@@H]2[C@H]3CCC4=CC(=O)C=C[C@]4(C)[C@@H]3[C@@H](O)C[C@@]21C`: the Potency result in [1], in experiment [2], in experiment [3], in [4], in experiment [5] and in experiment [6] was “inactive” throughout. Besides, the Potency result in experiment [7], in experiment [8], in experiment [9], in [10], in experiment [11] and in experiment [12] was “inactive” each time. In addition, the Potency result in [13] and in experiment [14] was “inactive” throughout.

Take `CCN1CCC[C@H]1CNC(=O)c1cc(S(N)(=O)=O)ccc1OC`: the Potency entry in [1], in [15], in [3], in [5], in experiment [6] and in experiment [7] was “inactive” in each case. In addition, the Potency entry in experiment [8], in experiment [9], in experiment [10], in experiment [11], in [12] and in experiment [13] was “inactive” in each case. Moreover, the Potency entry in [14] was “inactive”.

Regarding `CO[C@H]1C=CO[C@@]2(C)Oc3c(C)c(O)c4c(O)c(c5c(c4c3C2=O)NC2(CCN(CC(C)C)CC2)N=5)=NC(=O)C(C)=CC=C[C@H](C)[C@H](O)[C@@H](C)[C@@H](O)[C@@H](C)[C@H](OC(C)=O)[C@H]1C`, the Potency entry in experiment [1], in experiment [15], in [3], in [4], in [7] and in experiment [8] was “inactive” each time. In addition, the Potency entry in experiment [10], in experiment [12] and in experiment [13] was “inactive” in each case.

On to `NC(CO)(CO)CCc1ccc(Sc2cccc(OCc3ccccc3)c2)cc1Cl`, for which the Potency in [1] is 19.3 µM (active); in [15] it was 1.87 µM (active); in experiment [3], 29.6 µM (active); in experiment [5], 16.6 µM (active); in experiment [7], 30.6 µM (active); in [9], 27.3 µM (active). In addition, the figures for the Potency in experiment [10] and in [11] were 33.2 µM (active) and 29.6 µM (active), respectively. For the same compound, the Potency entry in experiment [13] is “inactive”.

`O=C(CCCCCCC(=O)Nc1ccccc1)NO`: the Potency in experiment [1] was 5.5 µM (active) and 7.69 µM (active); in [15], 1 nM (active) and 1.48 µM (active); in [3], 4.73 µM (active) and 5.9 µM (active); in [4], 2.73 µM (active) and 7.64 µM (active); in experiment [6] it was 1 nM (active) and 1.32 µM (active); in [7] it was 6.92 µM (active) and 17.2 µM (active). The Potency in experiment [8] is 2.99 µM (active) and 4.18 µM (active); in experiment [9] it was 2.19 µM (active) and 2.73 µM (active); in experiment [10] it was 5.31 µM (active) and 6.62 µM (active); in experiment [11] it was 3.35 µM (active) and 3.72 µM (active).

For the compound `CN(C)C1CCN(C(=O)c2ccc(NC(=O)Nc3nc(N4CCOCC4)nc(N4CCOCC4)n3)cc2)CC1`, the Potency in experiment [1] was 0.0273 µM (active); in experiment [15] it was 1.32 µM (active); in experiment [3], 0.166 µM (active); in experiment [6], 187 nM (active); in experiment [8] it was 52.6 nM (active); in experiment [9], 0.0217 µM (active). Moreover, the Potency was 0.0662 µM (active) in experiment [10]; 0.0935 µM (active) in experiment [11]; 0.0935 µM (active) in experiment [14]; 0.928 µM (active) in experiment [16]; 0.0737 µM (active) in experiment [17]; 0.208 µM (active) in experiment [18]. Also, the Potency in [19] is 0.261 µM (active). In experiment [13], the Potency entry is “inactive”.

With `O=C(NCCN1CCOCC1)c1ccc(Cl)cc1`, the Potency entry in experiment [1], in experiment [2], in experiment [3], in experiment [4], in [5] and in [6] was “inactive” in each case. In addition, the Potency result in experiment [7], in [8], in [9], in [10], in experiment [11] and in experiment [12] was “inactive” throughout. For the same compound, the Potency entry in [13] and in experiment [14] was “inactive” each time.

`O=c1cc(-c2cccc3c2Sc2ccccc2S3)oc(N2CCOCC2)c1`: the Potency entry in experiment [1], in experiment [15], in [6], in experiment [7], in experiment [8] and in experiment [12] was “inactive” each time. Besides, the Potency result in [13] was “inactive”.

For `CO[C@H]1C[C@@H]2CC[C@@H](C)[C@@](O)(O2)C(=O)C(=O)N2CCCC[C@@H]2C(=O)O[C@H]([C@H](C)C[C@@H]2CC[C@H](OC(=O)C(C)(CO)CO)[C@H](OC)C2)CC(=O)[C@H](C)C=C(C)[C@@H](O)[C@@H](OC)C(=O)[C@H](C)C[C@H](C)C=CC=CC=C1C`, the Potency is 30.6 µM (active) in experiment [1]; 9.35 µM (active) in experiment [15]; 16.6 µM (active) in experiment [3]; 23.5 µM (active) in [5]; 20900 nM (active) in experiment [6]; 29600 nM (active) in experiment [8]. Further, in experiment [14], the Potency was 14.8 µM (active). The Potency result in experiment [4] and in [12] was “inactive” each time.
